PubChem BioAssay
Values without a mark were called inactive. For part of these data: Results with a measured potency or affinity are listed apart. The source made the active and inactive calls. Unless noted, no rule for the calls is given here.

Assays:
[1] = antimalarial activity against Dd2 strain (AID 2302;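 active = growth inhibition above 50% at the single 2 µM test dose, taken to imply half-maximal potency below 2 µM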;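 also: 0% = DMSO untreated growth and 100% = chloroquine plus artemisinin killed control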); details: P. falciparum Dd2 in RBCs, LDH growth readout, 72 h; at 2 µM; hits give high values
[2] = human hepatoma cell viability loss – ATP luminescence, cytotoxicity control for P. falciparum antimalarial project, primary screen (AID 2303;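 active = inhibition above 50%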;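 also: 0% = DMSO wells and 100% = digitonin-killed cells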); details: HepG2 viability, 24-48 h, at 10 µM, hits give high values
[3] = target: L-lactate dehydrogenase (Plasmodium falciparum (isolate CDC / Honduras)) (UniProt Q27743); experiment: PfLDH activity inhibition – cell lysate, 3D7 strain, counter-screen for P. falciparum growth inhibition project (AID 2304);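 also: 0% = vehicle and 100% = reference inhibitor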; details: P. falciparum 3D7 crude extract, LDH APAD/NBT absorbance; at 2 µM; hits give high values
Sequence of L-lactate dehydrogenase (Plasmodium falciparum (isolate CDC / Honduras)) (Q27743 whole entry, looked up): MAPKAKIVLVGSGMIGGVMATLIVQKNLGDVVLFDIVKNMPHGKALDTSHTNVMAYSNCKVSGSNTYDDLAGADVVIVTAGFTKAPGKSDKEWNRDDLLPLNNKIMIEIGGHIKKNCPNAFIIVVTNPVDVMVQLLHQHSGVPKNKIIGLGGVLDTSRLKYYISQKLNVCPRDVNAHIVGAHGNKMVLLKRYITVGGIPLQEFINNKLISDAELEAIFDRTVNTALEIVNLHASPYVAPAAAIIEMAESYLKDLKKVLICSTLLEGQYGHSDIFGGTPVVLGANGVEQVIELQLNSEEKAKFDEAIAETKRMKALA

[4] = inhibition of 3D7 malaria parasite growth – strain 3D7 (AID 2306);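 also: 0% = DMSO wells and 100% = chloroquine plus artemisinin control wells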; details: P. falciparum 3D7 erythrocytic growth, LDH absorbance, 72 h; at 2 µM; hits give high values
[5] = target: Calcium-dependent protein kinase 1 (Plasmodium falciparum (isolate 3D7)) (UniProt P62344); experiment: PfCDPK1 kinase inhibitors, biochemical, TCAMS library (AID 1159585; cut-off not given, nearly all actives have IC50 up to about 0.98 µM;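 also: inhibitors leave more ATP so luminescence rises with inhibition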); details: recombinant PfCDPK1, Kinase-Glo ATP depletion luminescence
Sequence of Calcium-dependent protein kinase 1 (Plasmodium falciparum (isolate 3D7)) (P62344 whole entry, looked up): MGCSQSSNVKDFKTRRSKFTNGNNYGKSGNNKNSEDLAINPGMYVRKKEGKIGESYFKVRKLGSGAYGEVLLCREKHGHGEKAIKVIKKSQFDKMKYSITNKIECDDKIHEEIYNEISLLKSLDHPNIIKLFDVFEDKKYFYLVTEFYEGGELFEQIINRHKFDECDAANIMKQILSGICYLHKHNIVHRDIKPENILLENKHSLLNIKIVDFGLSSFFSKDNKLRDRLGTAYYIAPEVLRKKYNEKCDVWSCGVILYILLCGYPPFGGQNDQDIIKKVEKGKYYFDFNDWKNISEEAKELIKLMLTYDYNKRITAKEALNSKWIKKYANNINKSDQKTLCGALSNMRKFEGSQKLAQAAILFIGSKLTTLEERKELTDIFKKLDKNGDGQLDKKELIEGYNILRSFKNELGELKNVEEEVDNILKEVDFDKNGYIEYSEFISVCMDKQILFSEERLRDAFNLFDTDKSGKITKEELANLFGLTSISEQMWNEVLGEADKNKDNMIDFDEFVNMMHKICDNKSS

[6] = target: Plasmodium falciparum protein kinase 6 (PK6, PF3D7_1337100) (UniProt Q8IDW1); experiment: PfPK6 kinase inhibitors, biochemical, TCAMS library (AID 1159586); details: recombinant PfPK6, Kinase-Glo ATP depletion luminescence
Sequence of Plasmodium falciparum protein kinase 6 (PK6, PF3D7_1337100) (Q8IDW1 1-305): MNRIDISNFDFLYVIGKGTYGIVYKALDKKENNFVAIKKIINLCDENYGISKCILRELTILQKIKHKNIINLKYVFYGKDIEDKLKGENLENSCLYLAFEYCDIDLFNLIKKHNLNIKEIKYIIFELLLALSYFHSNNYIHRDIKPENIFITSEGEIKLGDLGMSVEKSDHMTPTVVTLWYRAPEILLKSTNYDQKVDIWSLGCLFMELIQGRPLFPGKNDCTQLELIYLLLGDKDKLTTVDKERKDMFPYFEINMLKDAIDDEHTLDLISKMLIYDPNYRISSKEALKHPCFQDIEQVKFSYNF

[7] = target: Protein kinase 7 (PK7), Plasmodium falciparum 3D7 (PF3D7_0213400) (UniProt Q7YTF7); experiment: inhibition of Plasmodium PK7 catalytic activity – biochemical, TCAMS antimalarial set, Kinase-Glo luminescence (AID 1159587); details: recombinant PfPK7, Kinase-Glo ATP depletion luminescence
Sequence of Protein kinase 7 (PK7), Plasmodium falciparum 3D7 (PF3D7_0213400) (Q7YTF7 1-343): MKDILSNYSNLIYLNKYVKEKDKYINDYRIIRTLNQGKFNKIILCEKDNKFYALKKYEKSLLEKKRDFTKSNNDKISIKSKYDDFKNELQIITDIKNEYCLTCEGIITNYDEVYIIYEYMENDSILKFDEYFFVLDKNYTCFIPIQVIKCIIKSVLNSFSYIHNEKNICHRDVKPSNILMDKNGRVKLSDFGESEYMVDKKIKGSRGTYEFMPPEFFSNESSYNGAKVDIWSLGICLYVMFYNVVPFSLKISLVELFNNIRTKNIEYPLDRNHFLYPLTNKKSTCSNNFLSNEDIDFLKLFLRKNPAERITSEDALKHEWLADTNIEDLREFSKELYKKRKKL

[8] = target: Calcium-dependent protein kinase 4 (Plasmodium falciparum (isolate 3D7)) (UniProt Q8IBS5); experiment: PfCDPK4 kinase inhibitors, biochemical, TCAMS library (AID 1159588; cut-off not given, nearly all actives have IC50 up to about 0.91 µM); details: recombinant PfCDPK4, Kinase-Glo ATP depletion luminescence
Sequence of Calcium-dependent protein kinase 4 (Plasmodium falciparum (isolate 3D7)) (Q8IBS5 whole entry, looked up): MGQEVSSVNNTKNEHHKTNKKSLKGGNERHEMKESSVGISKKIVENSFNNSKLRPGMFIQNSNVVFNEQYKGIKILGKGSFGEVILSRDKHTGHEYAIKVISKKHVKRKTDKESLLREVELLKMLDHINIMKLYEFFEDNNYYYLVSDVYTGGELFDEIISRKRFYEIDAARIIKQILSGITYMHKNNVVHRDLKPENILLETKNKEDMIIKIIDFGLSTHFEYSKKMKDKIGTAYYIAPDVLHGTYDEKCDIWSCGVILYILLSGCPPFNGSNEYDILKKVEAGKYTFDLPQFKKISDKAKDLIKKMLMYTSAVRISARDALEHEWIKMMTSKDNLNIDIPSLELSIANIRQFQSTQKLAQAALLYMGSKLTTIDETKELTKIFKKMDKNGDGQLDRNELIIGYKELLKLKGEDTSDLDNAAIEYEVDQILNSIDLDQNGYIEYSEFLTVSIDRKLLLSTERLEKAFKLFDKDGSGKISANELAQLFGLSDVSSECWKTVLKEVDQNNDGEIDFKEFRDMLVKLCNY

| Structure (SMILES) | growth inhibition [1] | inhibition [2] | inhibition [3] [%] | growth inhibition [4] | outcome [5] | outcome [6] | outcome [7] | outcome [8] |
| --- | --- | --- | --- | --- | --- | --- | --- | --- |
| COc1ccc(CNc2nccc3ccc(-c4ccc(N)nc4)cc23)cc1 | 49% | 7% | 2 | 93% (active) | inactive | inactive | inactive | inactive |
| CCN1CCC(N(Cc2ccc(-c3ccc(C(F)(F)F)cc3)cc2)C(=O)Cn2c(CCc3cccc(F)c3F)cc(=O)c3ccccc32)C1 (configuration not stated) | 84% (active) | 43% | 3 | 93% (active) | inactive | inactive | inactive | inactive |
| CCOc1cc(C)ccc1C1CCN(CCCCNC(=O)c2ccc(-c3ccc(Cl)cn3)cc2)CC1 | 8% | 19% | -6 | 94% (active) | inactive | inactive | inactive | inactive |
| CS(=O)(=O)c1cccc(-c2cnc3[nH]cc(-c4ccc(CCC(=O)O)cc4)c3c2)c1 | 99% (active) | 1% | -6 | 97% (active) | inactive | inactive | inactive | inactive |
| COc1ccc2nccc([C@@H](O)CN3CCC(NCc4cc5cccc(O)c5c(=O)[nH]4)CC3)c2c1 | 66% (active) | 8% | 3 | 99% (active) | inactive | inactive | inactive | inactive |
| CCOc1cc(C(=O)NCCCN2CCN(c3cccc(Cl)c3)CC2)ccc1-c1nc2cc(Cl)c(F)cc2[nH]1 | 19% | 16% | 7 | 96% (active) | inactive | inactive | inactive | inactive |
| Cc1cc(NC(=O)c2cccs2)ccc1OC1CCN(Cc2ccc(F)cc2)C1 (configuration not stated) | 92% (active) | 0% | 0 | 95% (active) | inactive | inactive | inactive | inactive |
| Cc1nc(-c2cccc(C(=O)NC3CCC(CCN4CCc5ccc(-c6cccnc6)cc5CC4)CC3)c2)no1 (configuration not stated) | 4% | 17% | -1 | 98% (active) | inactive | inactive | inactive | inactive |
| COc1cc(NC(=O)c2cccc([N+](=O)[O-])c2)cc(S(=O)(=O)c2ccc(Cl)cc2)c1 | 23% | -12% | -3 | 88% (active) | inactive | inactive | inactive | inactive |
| CN1CCN(CCCN(Cc2ccc(-c3ccc(CNCCc4ccccc4)cc3)cc2)C(=O)c2cccs2)CC1 | 78% (active) | 32% | 3 | 98% (active) | inactive | inactive | inactive | inactive |
| CC(C)(C)c1nn(-c2ccccc2)c2[nH]c(=O)c(CNCc3ccccc3)cc12 | 91% (active) | 5% | 2 | 90% (active) | inactive | inactive | inactive | inactive |
| O=C(Nc1ccc(-c2nc3ccccc3[nH]2)cc1)c1cncc(Br)c1 | 49% | 35% | 1 | 95% (active) | inactive | inactive | inactive | inactive |
| CC(C)(C)c1cc(C(=O)Nc2cccnc2)cc(C(=O)Nc2cccnc2)c1 | 35% | -12% | -3 | 95% (active) | inactive | inactive | inactive | inactive |
| COc1ccccc1-c1nc2nc(N)nc(N)c2nc1-c1ccccc1OC | 1% | 27% | 1 | 84% (active) | inactive | inactive | inactive | inactive |
| C#CCOc1ccccc1CN1CCC(N2CCc3cc(NC(=O)c4cc(C)on4)ccc32)C1 (configuration not stated) | 94% (active) | 16% | -2 | 95% (active) | inactive | inactive | inactive | inactive |
| COc1ccc2ncc(Cl)c(CCN3CCC(NCc4ccc5c(n4)NC(=O)CO5)CC3)c2c1 | 26% | 25% | -1 | 92% (active) | inactive | inactive | inactive | inactive |
| Cc1ccccc1N1CCN(c2ncc(C(=O)NC3CC3)cc2Cl)CC1 | 96% (active) | 23% | -2 | 91% (active) | inactive | inactive | inactive | inactive |
| Nc1ncc(Cc2ccc3c(ccc4ccccc43)c2)c(N)n1 | 3% | 9% | -5 | 97% (active) | inactive | inactive | inactive | inactive |
| CCC(CCON1C(N)=NC(N)=NC1(C)C)c1ccc(Cl)c(Cl)c1 (configuration not stated) | 98% (active) | 68% (active) | -7 | 94% (active) | inactive | inactive | inactive | inactive |
| CCCCCCn1c2c(c(=N)c3c1CCC3)CCCC2 | 76% (active) | 31% | 4 | 99% (active) | inactive | inactive | inactive | inactive |

| Structure (SMILES) | growth inhibition [1] | inhibition [2] | inhibition [3] [%] | growth inhibition [4] | outcome [5] | outcome [6] | outcome [7] | outcome [8] |
| --- | --- | --- | --- | --- | --- | --- | --- | --- |
| CCCc1cc(N2CCC(c3ccccc3)(N3CCCCC3)CC2)nc(Nc2ccc(OC)cc2)n1 | 28% | 13% | 1 | 81% (active) | inactive | inactive | inactive | inactive |
| CCN(CC)S(=O)(=O)c1ccc(CCOCCCCCNCC(O)c2cc(Cl)c(N)c(Cl)c2)s1 (configuration not stated) | 80% (active) | 35% | -10 | 96% (active) | inactive | inactive | inactive | inactive |
| COc1ccc(CNCc2cccc(-c3ccc(-c4nc5ccc(C(F)(F)F)cc5[nH]4)cc3)c2)cc1 | 95% (active) | 23% | 0 | 102% (active) | inactive | inactive | inactive | inactive |
| COC1CCC(C(=O)Nc2ccc(-c3cccc(-c4nc5c(C)cccc5[nH]4)c3)cc2)CC1 (configuration not stated) | 60% (active) | 89% (active) | 1 | 97% (active) | inactive | inactive | inactive | inactive |
| CCc1cc(Cc2cnc(N)nc2N)cc(CC)c1OC | 12% | 3% | 8 | 90% (active) | inactive | inactive | inactive | inactive |
| O=C(c1ccc(F)c(F)c1)N1CCOC(CCN2CCC(c3ccccc3)CC2)(c2ccc(Cl)c(Cl)c2)C1 (configuration not stated) | 75% (active) | 51% (active) | 2 | 89% (active) | inactive | inactive | inactive | inactive |
| CC(C)CNCc1ccc(-c2cccc(CN(C(=O)NCCc3ccccc3)C3CCN(Cc4ccccc4)CC3)c2)cc1 | 94% (active) | 91% (active) | -1 | 100% (active) | inactive | inactive | inactive | inactive |
| CCN(CC)CCN(Cc1ccc(-c2ccc(C(F)(F)F)cc2)cc1)C(=O)Cn1cc(Cc2cnn(C)c2)c(=O)n2nc(-c3ccccc3)cc12 | 74% (active) | 18% | -2 | 100% (active) | inactive | inactive | inactive | inactive |
| Cc1cccc(C)c1C1CCN(CCCCNC(=O)c2cc3ccccc3[nH]2)CC1 | 18% | 46% | 4 | 90% (active) | inactive | inactive | inactive | inactive |
| CN1CCN(CCCNc2ncc3c(-c4ccc(NC(=O)Nc5cc(C(F)(F)F)ccc5F)c(F)c4)nn(C)c3n2)CC1 | 94% (active) | 100% (active) | 1 | 98% (active) | inactive | inactive | inactive | inactive |
| CCNC(=O)N[C@@H]1CN[C@@H](C#Cc2cc3c(Nc4ccc(OCc5cccc(F)c5)c(Cl)c4)ncnc3s2)C1 | 27% | -2% | 0 | 85% (active) | inactive | inactive | inactive | inactive |
| CN1CCc2ccc(NC(=O)Nc3ccc(Cl)c(Cl)c3)cc2C1 | 22% | -10% | 1 | 80% (active) | inactive | inactive | inactive | inactive |
| Cc1ccc(Cn2nc(Cl)c(N3CCNCC3)cc2=O)cc1NC(=O)Nc1ccc(-c2ccccc2)cc1 | 97% (active) | 100% (active) | -5 | 98% (active) | inactive | inactive | inactive | inactive |
| COC(=O)c1cccc(CNCc2cccc(-c3cccc(-c4nc5ccccc5[nH]4)c3)c2)c1 | 58% (active) | 3% | -3 | 95% (active) | inactive | inactive | inactive | inactive |
| Cc1ccccc1C1CCN(C2CCC(NC(=O)c3ccc(-c4ccccc4)s3)CC2)CC1 (configuration not stated) | 84% (active) | 26% | 0 | 101% (active) | inactive | inactive | inactive | inactive |
| CN(C)CCN1CCN(Cc2cccc(-c3csc(-c4nc5ccccc5[nH]4)c3)c2)CC1 | 97% (active) | 28% | -5 | 100% (active) | inactive | inactive | inactive | inactive |
| CCOc1cc(C)ccc1N1CCN(CCCCNC(=O)c2ccc(NC(=O)c3ccc(Cl)cc3)cc2)CC1 | 46% | 19% | -5 | 100% (active) | inactive | inactive | inactive | inactive |
| CC(=O)N1CCC(C(=O)Nc2ccc(-c3cccc(-c4nc5c(C)cccc5[nH]4)c3)cc2)CC1 | 27% | 85% (active) | -1 | 84% (active) | inactive | inactive | inactive | inactive |
| COc1ccc2nccc([C@@H](O)CN3CCC(NCc4cc5c(F)ccc(F)c5[nH]4)CC3)c2c1 | 67% (active) | 29% | 0 | 100% (active) | inactive | inactive | inactive | inactive |
